Laboratory results taken from PubChem BioAssay (Tox21).
Values joined by “and” are separate entries in the source; they are usually repeats but may differ in a detail not shown here. Identical values can stand only once. Results filed as inconclusive are left out. Where a call stands in place of a potency, no number is given. More than one record can exist for a structure, and the calls need not agree. Active and inactive are the calls of the source. Calls come from the whole dose curve.

target: 5-hydroxytryptamine receptor 2A (Homo sapiens) (UniProt P28223); test: 5-hydroxytryptamine receptor 2A (HTR2A) small molecule agonists, cell-based qHTS assay (AID 1963587); details: HTR2A-CHO cells, calcium flux fluorescence, agonist mode; series mostly up to 76.8 µM; note: nearly all actives have a fitted effect of over 30% in size
Sequence (P28223 whole entry, looked up): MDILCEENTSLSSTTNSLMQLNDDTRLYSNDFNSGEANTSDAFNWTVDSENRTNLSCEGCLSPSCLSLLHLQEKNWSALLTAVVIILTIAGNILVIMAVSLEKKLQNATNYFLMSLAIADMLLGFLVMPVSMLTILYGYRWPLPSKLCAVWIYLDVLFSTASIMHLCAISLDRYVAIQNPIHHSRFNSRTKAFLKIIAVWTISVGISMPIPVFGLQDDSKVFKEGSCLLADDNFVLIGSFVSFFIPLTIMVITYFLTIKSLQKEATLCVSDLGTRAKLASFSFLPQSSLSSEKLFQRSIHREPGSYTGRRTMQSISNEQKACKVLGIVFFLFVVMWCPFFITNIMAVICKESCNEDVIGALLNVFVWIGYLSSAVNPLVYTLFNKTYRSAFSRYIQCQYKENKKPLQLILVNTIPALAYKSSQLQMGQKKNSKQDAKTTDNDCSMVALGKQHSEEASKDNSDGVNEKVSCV
Excerpt: National Center for Advancing Translational Sciences [NCATS]
Division of Preclinical Innovation [DPI]
U.S. Environmental Protection Agency [EPA]
National Institutes of Environmental Health Sciences [NIEHS]
National Toxicology Program [NTP]
U.S. Food and Drug Administration [FDA]
The HTR2A receptor is a subtype of the 5-HT2 receptor that belongs to the serotonin receptor family and is a G protein-coupled receptor (GPCR). The HTR2A-CHO cell line stably expressing human 5-hydroxytryptamine receptor 2A (HTR2A) can be used for screening agonists of interactions between 5-HT2 and its ligands. The HTR2A-CHO calcium flux assay is a homogeneous fluorescence-based assay for detecting the intracellular calcium level using FDSS kinetic plate reader system.
HTR2A-CHO cells were dispensed at 2000 cells/3uL/well in 1536-well black-clear bottom plates using a Multidrop Dispenser. After the assay plates were incubated at a 37 C/5% CO2 incubator for 18 h, 3 uL of Dye Loading Buffer was transferred to the assay plate by a Flying Reagent Dispenser. The assay plates were incubated at 37 C for 1h. For agonist mode, 23 nL of compounds dissolved in DMSO, positive controls or DMSO only was transferred to the assay plate by a pin tool. The fluorescence intensity in the plates was measured using FDSS 7000EX kinetic plate reader for 2 min at 1 sec intervals.
Potency is the fitted concentration of half-maximal effect.

SMILES | Potency | activation
C[C@]12CCC(=O)C=C1CC[C@@H]1[C@@H]2CC[C@]2(C)C(=O)CC[C@@H]12 | inactive | –
CN(C)CCO | inactive | –
O=C1C(Cl)=C(Cl)C(=O)C(Cl)=C1Cl | inactive | –
O=[N+]([O-])c1ccccc1O | inactive | –
Clc1cccc(Cl)c1Cl | inactive | –
CC(C)(C)OOC(=O)c1ccccc1 | inactive | –
N#CCBr | inactive | –
Cc1cc(Cl)ccc1N | inactive | –
Nc1ccc(-c2ccc(N)cc2)cc1 | inactive | –
C=CC(Cl)CCl (stereo not given) | inactive | –
CN(C)[C@@H]1C(=O)C(C(N)=O)=C(O)[C@@]2(O)C(=O)C3=C(O)c4c(O)cccc4[C@@](C)(O)[C@H]3[C@H](O)[C@@H]12 | inactive | –
CCC[N+]1(C)CCCCC1 | inactive | –
CCCSC(=O)Cl | inactive | –
CC(=O)C=C(C)C | inactive | –
OCCOCCO | inactive | –
c1ccc(N=Nc2ccccc2)cc1 | inactive | –
Cc1ccc([N+](=O)[O-])cc1C | inactive | –
O=C(O)C1C(C(=O)O)C2(Cl)C(Cl)=C(Cl)C1(Cl)C2(Cl)Cl (stereo not given) | inactive | –
COc1ccc(N)cc1 | inactive | –
COC(=O)c1cncn1C(C)c1ccccc1 (stereo not given) | inactive | –

SMILES | Potency | activation
CCCCCCCCCCCC[N+](C)(C)CCOc1ccccc1 | 43.7 µM (active) | –
CCC1(c2ccccc2)CCC(=O)NC1=O (stereo not given) | inactive | –
C1CN2CCN1CC2 | inactive and 54.9 µM (active) | –
CC[n+]1ccccc1 | inactive | –
O=[N+]([O-])c1ccc(Cl)c([N+](=O)[O-])c1 | inactive | –
CC(C)C1(C)N=C(c2ncccc2C(=O)O)NC1=O (stereo not given) | inactive | –
ClC1=C(Cl)[C@]2(Cl)[C@@H]3[C@@H](Cl)[C@H](Cl)C[C@@H]3[C@@]1(Cl)C2(Cl)Cl | inactive | –
C=C(C)C(=O)OCC(CC)CCCC (stereo not given) | inactive | –
Brc1c(Br)c(Br)c(Br)c(Br)c1Br | – | -1.65% [at 7.02 µM] (inactive)
C(CCOCC1CO1)COCC1CO1 (stereo not given) | inactive | –
CNC(=O)NC(O)C(Cl)(Cl)Cl (stereo not given) | inactive | –
N#CCC#N | inactive | –
CCCCCCCCCCCCCC[P+](CCCCCC)(CCCCCC)CCCCCC | inactive | –
C=C(C#N)CCC#N | inactive | –
N#Cc1cc([N+](=O)[O-])ccc1N | inactive | –
c1ccc2c(c1)sc1ccccc12 | inactive | –
CNC(=O)O/N=C/C(C)(C)SC | inactive | –
CCCC[n+]1ccccc1C | inactive | –
CN(N=O)C(N)=O | inactive | –
Nc1cccc2ccccc12 | inactive | –
